The text below walks through data of PubChem BioAssay (NCATS).

Inconclusive results are not listed. Values without a mark were called inactive. Calls come from the whole dose curve; as a rule, active = well fitted inhibition curve with a large enough effect; inconclusive = small, poorly fitted or top-dose-only effect; inactive = flat fitted curve, though single readings scatter.

Chain of Lysine-specific demethylase 5B (Homo sapiens) (Q9UGL1 whole entry, looked up): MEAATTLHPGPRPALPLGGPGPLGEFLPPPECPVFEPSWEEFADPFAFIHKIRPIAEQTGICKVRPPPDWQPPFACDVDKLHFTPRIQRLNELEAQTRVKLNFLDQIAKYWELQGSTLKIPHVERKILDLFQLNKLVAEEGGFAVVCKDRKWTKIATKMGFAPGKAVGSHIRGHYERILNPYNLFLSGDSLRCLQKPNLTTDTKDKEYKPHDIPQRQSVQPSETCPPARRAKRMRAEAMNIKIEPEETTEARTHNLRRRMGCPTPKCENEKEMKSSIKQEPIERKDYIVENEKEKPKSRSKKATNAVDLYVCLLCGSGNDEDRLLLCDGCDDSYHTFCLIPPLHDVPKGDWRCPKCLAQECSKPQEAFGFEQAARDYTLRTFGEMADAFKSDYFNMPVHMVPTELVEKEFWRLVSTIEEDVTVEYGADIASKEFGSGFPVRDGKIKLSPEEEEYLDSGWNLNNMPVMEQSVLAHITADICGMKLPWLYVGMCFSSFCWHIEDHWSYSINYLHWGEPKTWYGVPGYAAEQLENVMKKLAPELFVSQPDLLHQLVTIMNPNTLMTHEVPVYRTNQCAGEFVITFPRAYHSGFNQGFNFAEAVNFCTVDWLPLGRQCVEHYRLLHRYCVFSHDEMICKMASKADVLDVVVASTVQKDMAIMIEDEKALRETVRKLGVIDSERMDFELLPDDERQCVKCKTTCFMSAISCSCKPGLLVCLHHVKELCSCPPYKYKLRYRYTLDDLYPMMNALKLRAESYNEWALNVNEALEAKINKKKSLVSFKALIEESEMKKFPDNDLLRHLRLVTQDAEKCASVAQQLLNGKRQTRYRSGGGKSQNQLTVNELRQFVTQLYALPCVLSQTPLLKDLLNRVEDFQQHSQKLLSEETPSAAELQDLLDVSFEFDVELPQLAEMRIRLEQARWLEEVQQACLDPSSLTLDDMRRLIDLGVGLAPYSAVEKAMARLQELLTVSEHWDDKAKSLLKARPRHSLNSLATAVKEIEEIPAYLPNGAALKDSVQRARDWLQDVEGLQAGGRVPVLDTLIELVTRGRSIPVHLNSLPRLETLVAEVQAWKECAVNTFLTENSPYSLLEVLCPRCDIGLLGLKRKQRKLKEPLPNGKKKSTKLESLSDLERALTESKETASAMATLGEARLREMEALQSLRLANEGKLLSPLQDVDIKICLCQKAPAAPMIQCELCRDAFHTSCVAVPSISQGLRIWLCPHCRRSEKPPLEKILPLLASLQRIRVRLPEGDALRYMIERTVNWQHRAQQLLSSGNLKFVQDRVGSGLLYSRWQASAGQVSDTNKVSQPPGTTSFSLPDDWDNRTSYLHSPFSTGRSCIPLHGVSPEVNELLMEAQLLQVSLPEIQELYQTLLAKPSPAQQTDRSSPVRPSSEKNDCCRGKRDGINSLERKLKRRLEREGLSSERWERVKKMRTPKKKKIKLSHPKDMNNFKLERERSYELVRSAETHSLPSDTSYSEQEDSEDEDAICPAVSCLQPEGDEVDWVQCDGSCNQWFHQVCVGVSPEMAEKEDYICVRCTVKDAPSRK

The assay concerns the target Lysine-specific demethylase 5B (Homo sapiens) (UniProt Q9UGL1). In words: Optimization screen for KDM5B Histone Demethylases FDH coupled qHTS against the LOPAC library (AID 1347166). Note: 0% is about no effect. The following applies: KDM5B demethylation, FDH-coupled NADH fluorescence (FDH is formaldehyde dehydrogenase); at 57.5 µM (top of the series). The procedure, abridged: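 KDM5BDeltaAP (200nM final) in 50mM HEPES pH 7.5, 0.01% Tween-20 was preincubated with compound for 10 min at room temperature. A substrate mix of 12.5uM H3K4Me3, 25uM a-ketoglutarate, ascorbate, Fe2+, NAD+ and formaldehyde dehydrogenase was then added. NADH fluorescence (340/450 nm) was read initially and after 30 min.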
As for `[Li+]`, the activity, negative = inhibition is -3.55%.
In the case of `Clc1nccc2c1ccc1ccccc12`, the activity, negative = inhibition is 2.06%.
For the molecule `C=CC[C@H](N)C(=O)O`, the activity, negative = inhibition is -4.4%.
For the molecule `CC[n+]1c(/C=C/C=C2/N(C)c3ccccc3C2(C)C)sc2ccccc21`, the activity, negative = inhibition was -25%.
The same measure for `NC1(C(=O)O)CCCCC1`: -8.23%; for `CCCCCCC/C=C\CCCCCCCCC(=O)O`: -29.9%.
With `Cc1cc(Cn2cnc3c2C[C@@H](C(=O)O)N(C(=O)C(c2ccccc2)c2ccccc2)C3)ccc1N`, the activity, negative = inhibition is 0.747%.
Next, `CCCOC(=O)c1c(-c2ccccc2)nc(CC)c(C(=O)SCC)c1CCC`: -14.4%; `C=C1C[C@@]23CC[C@H]4[C@@](C)(CCC[C@@]4(C)C(=O)O)[C@@H]2CC[C@]1(O)C3`: -2.05%; `N=C(N)SCCN`: -12%.
Turning to `CNc1ncnc2c1ncn2[C@H]1C[C@H](OP(=O)(O)O)[C@@H](COP(=O)(O)O)O1`, the activity, negative = inhibition was -15.5%.
In the case of `NC1CONC1=O` (configuration not stated), the activity, negative = inhibition was -3.54%.
`CNCCc1cnc(CCC(c2ccccc2)c2ccccc2)[nH]1`: the activity, negative = inhibition was -15.1%.
Next, `COc1cc([C@@H]2c3cc4c(cc3[C@H](O)C3COC(=O)[C@@H]32)OCO4)cc(OC)c1OC` (some centres not stated): -3%; `CC(=O)/C(C)=N/O`: -0.876%; `NC(=O)c1cc[n+](CC2=C(C(=O)O)N3C(=O)[C@@H](NC(=O)[C@@H](c4ccccc4)S(=O)(=O)[O-])[C@H]3SC2)cc1`: -15.3%.
Turning to `C=CCNc1ncnc2ccc(Br)cc12`, the activity, negative = inhibition was -0.201%.
